Cruzain inh noDet: inhibitors of Trypanosoma cruzi cruzain without detergent | purified cruzain, Z-FR-AMC fluorescence, no detergent | Potency, µM, without a hit: max response, negative = inhibition, most hits filed as inhibitors | actives 2.3% (n = 200,000) | AID 1476;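 also: plate controls were enzyme without inhibitor for no effect and buffer without enzyme for full effect; nearly all actives have a fitted effect of over 40% in size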
Target sequence (P25779 123-467 limits assumed): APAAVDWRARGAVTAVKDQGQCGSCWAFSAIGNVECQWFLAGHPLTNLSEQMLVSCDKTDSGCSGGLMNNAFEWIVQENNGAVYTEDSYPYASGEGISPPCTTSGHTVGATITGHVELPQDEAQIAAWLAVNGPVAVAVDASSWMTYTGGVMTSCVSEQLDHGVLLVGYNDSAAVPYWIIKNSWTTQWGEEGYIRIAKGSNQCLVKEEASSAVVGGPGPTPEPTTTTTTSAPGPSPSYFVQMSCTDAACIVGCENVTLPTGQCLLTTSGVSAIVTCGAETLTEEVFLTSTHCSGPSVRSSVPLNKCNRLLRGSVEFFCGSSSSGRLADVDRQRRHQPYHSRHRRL
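Purified cruzain at 1.5 nM, pre-incubated 15 min with compound at room temperature in 100 mM sodium acetate pH 5.5, 5 mM DTT, 0.00005% Triton X-100. Reaction started with 2 uM Z-FR-AMC; AMC fluorescence increase over 60 s gives rate.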
Cruzain inh Det: blocks cruzain activity in presence of Triton detergent; P25779; purified cruzain, Z-FR-AMC fluorescence, 0.01% Triton; Potency, µM, inactives show max response, negative = inhibition, usual class: inhibitors; actives 0.43% (n = 200,000);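 also: plate controls were neutral wells for no effect and buffer without enzyme for full effect; nearly all actives have a fitted effect of over 40% in size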
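Cysteine protease activity tested under reducing, mildly acidic conditions (100 mM sodium acetate pH 5.5, 5 mM DTT) plus 0.01% Triton X-100. Cruzain 1.5 nM; substrate Z-FR-AMC 2 uM; 15 min compound preincubation at room temperature.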
Papain inh: blocks papain protease activity, flagging nonselective cruzain hits | AID 2161 | purified papain, Z-FR-AMC fluorescence cleavage | shares compounds with Cruzain inh Det | actives 41% (n = 410) | Potency, µM, inactives show max response, negative = inhibition, most hits filed as inhibitors;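 also: 0% = no-compound wells and -100% = no-enzyme wells; nearly all actives have a fitted effect of over 35% in size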
Target sequence (P00784 whole entry, looked up): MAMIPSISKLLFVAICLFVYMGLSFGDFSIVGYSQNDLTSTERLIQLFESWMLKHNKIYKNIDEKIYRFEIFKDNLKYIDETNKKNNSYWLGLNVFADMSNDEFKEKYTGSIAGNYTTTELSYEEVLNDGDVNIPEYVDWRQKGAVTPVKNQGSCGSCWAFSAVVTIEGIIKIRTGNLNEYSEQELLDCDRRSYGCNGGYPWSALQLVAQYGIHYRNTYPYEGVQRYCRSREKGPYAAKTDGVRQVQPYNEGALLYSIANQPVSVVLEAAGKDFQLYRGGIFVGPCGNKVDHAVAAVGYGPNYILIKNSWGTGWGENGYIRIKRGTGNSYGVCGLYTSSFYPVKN
The depositor's hits bear a star. Hits are enriched below; roughly 2.5% of the tested compounds scored in any of these assays. Calls follow the shape of the dose curve; as a rule, active = well fitted curve in the direction sought with a large enough effect; inconclusive = small, poorly fitted or top-dose-only effect, or another doubt; inactive = no such curve, though single readings can be large; an effect the other way counts as inactive or inconclusive. Potency is read from the fitted curve at half-maximal effect.

What do the screens show for `Cc1ccc(C)c(NC(=O)N2CC=C(c3c[nH]c4ccccc34)CC2)c1`?
Cruzain inh noDet: -16%; Cruzain inh Det: -10%

What do the screens show for `O=C(c1ccccc1Cl)N(Cc1ccco1)c1ccccn1`?
Cruzain inh noDet: -13%; Cruzain inh Det: -2%

Results for O=C(COC(=O)CSc1cc(Cl)ccc1Cl)Nc1ncc(C(F)(F)F)cc1Cl ?
Cruzain inh noDet: -6%; Cruzain inh Det: -23%

What do the screens show for `Cc1cccc(N=C2NC(=O)S/C2=C\c2ccco2)c1`?
Cruzain inh noDet: inconclusive; Cruzain inh Det: -4%

How did O=C(NC(NC(=S)Nc1ccccc1)C(Cl)(Cl)Cl)c1cccc(Cl)c1 (centres undefined) do in these assays?
Cruzain inh noDet: -9%; Cruzain inh Det: inconclusive

Results for CCOc1ccc(-c2cc3nc(C4CCN(C(=O)OC(C)(C)C)CC4)c(C(=O)O)cn3n2)cc1 ?
Cruzain inh noDet: inconclusive; Cruzain inh Det: -24%; Papain inh: 32µM*

What do the screens show for `COc1ccccc1-c1nn2c(-c3cc(C)[nH]n3)nnc2s1`?
Papain inh: 5%

What do the screens show for `O=C(CSc1nnc(-c2ccco2)c(-c2ccco2)n1)Nc1ccccc1`?
Cruzain inh noDet: 20µM*; Cruzain inh Det: 22µM*; Papain inh: 25µM*

How did COc1cc(-c2nn3c(-c4cc(-c5ccccc5)n[nH]4)nnc3s2)cc(OC)c1OC do in these assays?
Papain inh: -2%

What do the screens show for `CCCCNC(=O)c1ccc2nc(-c3cccs3)c(-c3cccs3)nc2c1`?
Papain inh: -5%

Results for Cc1ccccc1OCc1nc(-c2ccc(-n3cccc3)cc2)no1 ?
Cruzain inh noDet: inconclusive; Cruzain inh Det: 0%

How did CCOC(=O)c1cc2c(=O)n3ccccc3nc2n(CC2CCCO2)c1=NC(=O)c1cc(C)cc(C)c1 (centres undefined) do in these assays?
Cruzain inh noDet: -5%; Cruzain inh Det: -2%

Results for O=C(Nc1nc(-c2ccccc2)c(-c2ccccc2)s1)c1ccc(S(=O)(=O)N(CCCl)CCCl)cc1 ?
Cruzain inh noDet: 4µM*; Cruzain inh Det: -2%; Papain inh: 17%

What do the screens show for `Cc1ccccc1OCCCCn1c(CCNC(=O)C2CCCCC2)nc2ccccc21`?
Papain inh: 11µM*

Results for O=C(COC(=O)CNC(=O)c1ccc(Br)o1)Nc1ccc2c(c1)OCCO2 ?
Cruzain inh noDet: 11%; Cruzain inh Det: -1%

How did COc1ccccc1OCCCn1c(CCNC(=O)C2CCCCC2)nc2ccccc21 do in these assays?
Papain inh: 28µM*

How did Cc1cccc(CCNc2nc3ccccc3n3nnnc23)c1 do in these assays?
Cruzain inh noDet: -12%; Cruzain inh Det: 4%

How did Cc1ccc(C(=O)c2oc3ccccc3c2NC(=O)COc2ccccc2Cl)cc1 do in these assays?
Cruzain inh noDet: 19%; Cruzain inh Det: 2%

What do the screens show for `Cc1cccc(OCC(=O)Nc2nc3ccc([N+](=O)[O-])cc3s2)c1`?
Cruzain inh noDet: inconclusive; Cruzain inh Det: -1%

Results for C=CC(C)(C)c1[nH]c2ccccc2c1C1=C(O)C(=O)C(c2c[nH]c3c(CC=C(C)C)cccc23)=C(O)C1=O ?
Cruzain inh noDet: inconclusive; Cruzain inh Det: 32µM*; Papain inh: 4.5µM*

How did O=C(Cc1ccc(F)cc1)NCCc1csc2nc(-c3ccccc3F)nn12 do in these assays?
Cruzain inh noDet: 2%; Cruzain inh Det: -2%

Results for C[C@@H]1CC2(OC[C@]3(C)O[C@H]23)O[C@H]2C[C@@]3(C)[C@@H]4CC[C@H]5C(C)(C)C(O[C@@H]6OC[C@@H](O)[C@H](O)[C@H]6O)CC[C@@]56C[C@@]46CC[C@]3(C)[C@@H]12 (some centres undefined) ?
Cruzain inh noDet: inconclusive; Cruzain inh Det: -9%

How did CCc1ccc2[nH]c(=O)c(CN(Cc3cccnc3)Cc3nnnn3Cc3ccccc3)cc2c1 do in these assays?
Papain inh: -4%

What do the screens show for `COc1ccc(NS(=O)(=O)c2cccc(C(=O)N/N=C(\C)c3ccc(-n4ccnc4)cc3)c2)cc1`?
Cruzain inh noDet: -12%; Cruzain inh Det: 1%

Results for O=c1c2ccccc2nc2n1CCCCC2 ?
Cruzain inh noDet: -4%; Cruzain inh Det: -1%

How did O=c1oc(-c2ccco2)nc2c1cnn2-c1ccccc1 do in these assays?
Cruzain inh noDet: 0%; Cruzain inh Det: -2%

Results for COC(=O)[C@@]1(Cc2ccccc2)[C@H]2c3cc(C(=O)N(C)C)n(Cc4ccc(S(C)(=O)=O)cc4)c3C[C@H]2CN1C(=O)c1ccccc1 ?
Cruzain inh noDet: inconclusive; Cruzain inh Det: -3%

How did O=C(CCOc1ccccc1)N(Cc1cccnc1)c1nc2c(Cl)cccc2s1 do in these assays?
Cruzain inh noDet: -11%; Cruzain inh Det: -5%

What do the screens show for `COc1ccc(C(=O)Nc2ccc(-c3cc4ccccc4oc3=O)c(C)c2)cc1OC`?
Cruzain inh noDet: inconclusive; Cruzain inh Det: -2%

Results for CCC(C)c1ccccc1OCCn1c(CCNC(=O)C2CCCCC2)nc2ccccc21 (centres undefined) ?
Papain inh: -11%

What do the screens show for `Cc1ccccc1NC(=O)CSc1nnc(-c2ccco2)c(-c2ccco2)n1`?
Cruzain inh noDet: 3.2µM*; Cruzain inh Det: 25µM*; Papain inh: 14µM*

Results for Cc1c(C)n(Cc2ccccc2)c2ccc(C(=O)NC(C)c3ccccc3)cc12 (centres undefined) ?
Cruzain inh noDet: inconclusive; Cruzain inh Det: -2%

How did NC(=O)CN1CCN(c2nc(-c3ccc(F)cc3)cs2)CC1 do in these assays?
Cruzain inh noDet: 0%; Cruzain inh Det: -2%

What do the screens show for `Cc1ccc(C)c(N2CCN(C(=O)Cn3nc(Cc4cccnc4)c4ccccc4c3=O)CC2)c1`?
Cruzain inh noDet: 25%; Cruzain inh Det: -7%

Results for CN(C)c1ccc(C(=O)NCc2ccc3c(c2)CCN3C(=O)c2ccc(Cl)cc2)cc1 ?
Cruzain inh noDet: -2%; Cruzain inh Det: 6%

How did Cc1ccccc1OCCCn1c(CCNC(=O)C2CCCCC2)nc2ccccc21 do in these assays?
Cruzain inh noDet: 3%; Cruzain inh Det: 3.2µM*; Papain inh: -19%

How did O=C1CC(c2ccc(Br)cc2)c2c(c3ccccc3oc2=O)O1 (centres undefined) do in these assays?
Cruzain inh noDet: -18%; Cruzain inh Det: -5%

What do the screens show for `C=C(C)[C@H]1CC[C@]2(CO)CC[C@]3(C)[C@@H](CC[C@H]4[C@@]5(C)CC[C@@H](O)C(C)(C)[C@@H]5CC[C@@]43C)[C@H]12`?
Cruzain inh noDet: -16%; Cruzain inh Det: -2%

Results for CCc1ccc2[nH]c(=O)c(CN(Cc3ccccc3)Cc3nnnn3C(C)(C)C)cc2c1 ?
Papain inh: -26%

How did COc1ccc(CCNC(=O)c2ccc3c(c2)CCN3S(=O)(=O)c2ccc(C)cc2)cc1OC do in these assays?
Cruzain inh noDet: inconclusive; Cruzain inh Det: -3%

What do the screens show for `O=C(NCCS(=O)(=O)N1CCN(c2ccc(F)cc2)CC1)c1cc(=O)c2ccccc2o1`?
Cruzain inh noDet: 0%; Cruzain inh Det: -1%

Results for Cc1ccc(-c2ccc(=O)n(CC(=O)NCCc3ccc(Cl)cc3)n2)cc1 ?
Cruzain inh noDet: inconclusive; Cruzain inh Det: 1%

Results for Clc1ccc(-c2nn3c(-c4cc(-c5ccccc5)n[nH]4)nnc3s2)cc1 ?
Papain inh: 7%

How did CCC(C)[C@@H](N)C(=O)N/N=C/c1ccc2ncccc2c1 (some centres undefined) do in these assays?
Cruzain inh noDet: 10µM*; Cruzain inh Det: 10µM*; Papain inh: 6%

Results for Cc1ccc2[nH]c(=O)c(CN(Cc3cccs3)Cc3nnnn3Cc3ccccc3)cc2c1 ?
Cruzain inh noDet: 3%; Cruzain inh Det: -4%

Screening data (PubChem BioAssay)
